A549 tox = kills or reduces viability of A549 cells in Nrf2 counter-screen; A549 ARE-Fluc cells, CellTiter-Fluor viability, 18-24 h; Potency, µM (series often up to 46 µM), without a hit: at the highest dose activity change, negative = cytotoxicity, hits mostly inhibitors; 390,000 tested, 0.16% active; also: % is scaled to controls: 0 for no effect and ±100 for the full control effect
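Cytotoxicity counterscreen: CellTiter-Fluor fluorescence was measured in A549 ARE_Fluc cells after 18-24 h of compound exposure in a concentration series. The subsequent BugLite luminescent read reports ARE-luciferase activity.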
Nrf2 block = inhibitors of Nrf2 signaling; 360,000 tested, 2.1% active; A549 ARE-Fluc reporter, luciferase luminescence, 18-24 h; Potency, µM (series often up to 46 µM), without a hit: at the highest dose activity change, negative = inhibition, usual class: inhibitors; AID 504444; also: % is scaled to controls: 0 for no effect and ±100 for the full control effect; nearly all actives have a fitted effect of over 60% in size
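A549 ARE_Fluc cells, 5000/well, 5% FBS OPTI-MEM; compounds in dose-response, 18-24 h at 37 °C/5% CO2; CellTiter-Fluor viability read (Ex 405/Em 525), then BugLite luciferase luminescence = Nrf2 activity.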
Mito fusion act = blocks mitochondrial division or promotes mitochondrial fusion; S. cerevisiae fusion-defective mutant growth rescue, CellTiterGlo 48 h; Potency, µM (doses to about 46.1 µM), inactives show at the top dose growth rescue (activation), actives largely listed as activators; 320,000 tested, 0.23% active; also: % of control where 0% means no effect; nearly all actives have a fitted effect of over 45% in size
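Yeast fusion mutant, YPEG (non-fermentable carbon), compound, 48 h at 37C non-permissive; CellTiterGlo added, 10 min RT, luminescence read. Rescued growth = division inhibition.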
rTrxR1 inhibitor = inhibitors of rat thioredoxin reductase 1; recombinant rTrxR1, NADPH fluorescence consumption, selenite substrate; 390,000 tested, 1% active; O89049; Potency, µM (doses to about 114 µM), inactives show top-dose activity change, negative = inhibition, usual class: inhibitors; also: % is scaled to controls: 0 for no effect and ±100 for the full control effect; nearly all actives have a fitted effect of over 65% in size
Target sequence (O89049 whole entry, looked up): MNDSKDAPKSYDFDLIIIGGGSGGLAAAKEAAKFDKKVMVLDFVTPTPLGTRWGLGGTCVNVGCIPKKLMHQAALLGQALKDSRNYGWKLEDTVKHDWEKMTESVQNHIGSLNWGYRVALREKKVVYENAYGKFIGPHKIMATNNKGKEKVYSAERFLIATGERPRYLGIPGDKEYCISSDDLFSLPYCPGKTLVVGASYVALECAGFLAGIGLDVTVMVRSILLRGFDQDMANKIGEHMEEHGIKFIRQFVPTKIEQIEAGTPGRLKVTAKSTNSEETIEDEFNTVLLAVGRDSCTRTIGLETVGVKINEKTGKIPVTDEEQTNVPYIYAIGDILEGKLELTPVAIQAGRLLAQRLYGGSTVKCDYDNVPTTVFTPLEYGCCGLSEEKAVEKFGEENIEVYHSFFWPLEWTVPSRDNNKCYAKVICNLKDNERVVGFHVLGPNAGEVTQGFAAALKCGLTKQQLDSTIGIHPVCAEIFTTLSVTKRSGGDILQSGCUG
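Rat TrxR1 (90 nM in the dispensed reagent) was pre-reduced with 400 uM NADPH for 5 min at room temperature, then incubated with compound for 15 min. After 400 uM selenite was added, NADPH fluorescence (Ex 340/Em 450 nm) was followed for 8 min.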
IDH1 R132H inh = human IDH1 R132H inhibition; Potency, µM (top dose mostly 76.6 µM), for inactives: at the top dose activity change, negative = inhibition, usual class: inhibitors; IDH1-R132H enzyme, NADPH consumption, diaphorase/resazurin fluorescence; 390,000 tested, 0.093% active; AID 602179; O75874; also: % is scaled to controls: 0 for no effect and ±100 for the full control effect; nearly all actives have a fitted effect of over 65% in size
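IDH1-R132H (0.5 ug/mL) preincubated 30 min with compound, then NADPH (0.016 mM) and alpha-KG (2 mM) added; 80 min at RT, pH 7.5. Remaining NADPH coupled via diaphorase/resazurin to fluorescence (540/590 nm); concentration-response curves normalized to no-enzyme control.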
TrxR1 substrate = rat thioredoxin reductase 1 substrate activity; purified TrxR1 substrate turnover, NADPH consumption readout; Potency, µM (doses to about 114 µM), for inactives: top-dose activity change, negative = substrate turnover; O89049; 390,000 tested, 0.01% active; also: % is scaled to controls: 0 for no effect and ±100 for the full control effect; nearly all actives have a fitted effect of over 50% in size
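Rat TrxR1, dispensed at 90 nM, was prereduced with 400 uM NADPH (final) for 5 min at ~22 deg C, then incubated with compound 15 min before 400 uM selenite. A first-read NADPH fluorescence drop versus no-compound background flagged substrates.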
* hit, by the source's call; [ ] = another dose, or the depositor's remark. Rows were chosen to be rich in hits. Some 3.1% of all compounds tested hit in one or more screens of this group. Calls follow the shape of the dose curve; as a rule, active = well fitted curve in the direction sought with a large enough effect; inconclusive = small, poorly fitted or top-dose-only effect, or another doubt; inactive = no such curve, though single readings can be large; an effect the other way counts as inactive or inconclusive. Potency is read from the fitted curve at half-maximal effect.

For CCOc1ccc(-c2nn(-c3ccccc3)cc2C2NC(=O)NC(C)=C2C(=O)OC(C)C)cc1C (stereo unspecified) the results were A549 tox -21%, Nrf2 block inconclusive, rTrxR1 inhibitor 16%, IDH1 R132H inh -18% and TrxR1 substrate -7%.
COc1cccc2cc(C(=O)Nc3ccc(CC(=O)O)cc3)c(=O)oc12 was read as A549 tox -12%, Nrf2 block 1.5µM*, rTrxR1 inhibitor 7%, IDH1 R132H inh -3% and TrxR1 substrate -4%.
Cc1[nH]c2ccccc2c1/C=C/c1cc[n+](C)cc1 was read as A549 tox 8.2µM*, Nrf2 block 2.1µM*, Mito fusion act -6%, rTrxR1 inhibitor -30%, IDH1 R132H inh 5% and TrxR1 substrate -22%.
Screening CCC(=O)OCC(=O)[C@@]1(OC(=O)CC)[C@@H](C)C[C@H]2[C@@H]3CCC4=CC(=O)C=C[C@]4(C)[C@@]3(Cl)[C@@H](O)C[C@@]21C returned A549 tox -5%, Nrf2 block 0.0058µM*, Mito fusion act inconclusive, rTrxR1 inhibitor 22%, IDH1 R132H inh inconclusive and TrxR1 substrate 3%.
COc1cccc(C(=O)Nc2ccc3c(c2)CCCN3C(=O)c2cccs2)c1OC was read as A549 tox -11%, Nrf2 block 21µM*, Mito fusion act 6%, rTrxR1 inhibitor -2%, IDH1 R132H inh 1% and TrxR1 substrate -6%.
`O=C(OCC12CC3CC(CC(C3)C1)C2)c1ccc(NCc2cc(O)ccc2O)cc1` gave A549 tox inconclusive, Nrf2 block inconclusive, rTrxR1 inhibitor -15%, IDH1 R132H inh -11% and TrxR1 substrate -10%.
Screening Cc1ccc(C2=NC(C(F)(F)F)(C(F)(F)F)c3c(n(-c4ccc(F)cc4)c(=O)[nH]c3=O)N2)cc1 returned A549 tox -13%, Nrf2 block 21µM*, Mito fusion act -5%, rTrxR1 inhibitor inconclusive, IDH1 R132H inh 2% and TrxR1 substrate 24%.
Screening NC(=O)c1cc([N+](=O)[O-])ccc1NCc1ccc(F)cc1 returned A549 tox -7%, Nrf2 block 8%, Mito fusion act 2%, rTrxR1 inhibitor 6%, IDH1 R132H inh -4% and TrxR1 substrate -3%.
For O=C1CCc2cc(S(=O)(=O)Nc3cccc(B(O)O)c3)ccc2N1 the results were A549 tox -6% and Nrf2 block inconclusive.
C(=N\NCc1ccccc1)/c1ccc2ncccc2c1 was read as A549 tox 0%, Nrf2 block inconclusive, Mito fusion act -6%, rTrxR1 inhibitor 13%, IDH1 R132H inh 5% and TrxR1 substrate -2%.
`COC(=O)c1ccc(/C=C(\C#N)C(=O)NC(C)c2ccccc2)cc1` (stereo unspecified) gave A549 tox inconclusive, Nrf2 block 4%, Mito fusion act -4%, rTrxR1 inhibitor 22µM*, IDH1 R132H inh -10% and TrxR1 substrate -17%.
Screening O=C(O)/C=C/C(=O)c1c(-c2ccccc2)[nH]c2ccccc12 returned A549 tox 2%, Nrf2 block 1%, Mito fusion act -1%, rTrxR1 inhibitor 45µM*, IDH1 R132H inh 8% and TrxR1 substrate -7%.
For COc1ccccc1CCC(=O)OCC(=O)c1c(N)n(CC(C)C)c(=O)n(C)c1=O the results were A549 tox -6%, Nrf2 block inconclusive, Mito fusion act 3%, rTrxR1 inhibitor -2%, IDH1 R132H inh 5% and TrxR1 substrate -5%.
`Cc1nc2c(c(C)nn2C(C)(C)C)c(C)c1CCC(=O)Nc1ccc(Br)cc1Br` gave A549 tox 0%, Nrf2 block 13%, rTrxR1 inhibitor 36%, IDH1 R132H inh -8% and TrxR1 substrate 20%.
COCCN(Cc1cc2cc3c(cc2nc1Cl)OCO3)C(=O)Nc1ccc(F)cc1 was read as A549 tox -5%, Nrf2 block 13µM*, Mito fusion act 8%, rTrxR1 inhibitor 14%, IDH1 R132H inh 2% and TrxR1 substrate 5%[57.1 µM].
For O=C1c2ccccc2C(=O)N1CCCCN(C(=O)c1cc([N+](=O)[O-])cc([N+](=O)[O-])c1)c1ccc(Cl)cc1 the results were A549 tox -12%, Nrf2 block 23µM*, Mito fusion act -3%, rTrxR1 inhibitor 1%[57.1 µM], IDH1 R132H inh 10% and TrxR1 substrate 0%[57.1 µM].
For CCOC(=O)c1c(NC(=O)c2cc(-c3ccc(Br)cc3)on2)sc(C)c1C the results were A549 tox 3%, Nrf2 block 6%, rTrxR1 inhibitor -6%, IDH1 R132H inh -6% and TrxR1 substrate -8%.
For COC(=O)c1cccc(NC(=O)c2ccc(S(=O)(=O)N(C)c3ccccc3OC)cc2)c1 the results were IDH1 R132H inh -2%.
For CC(C)c1ccc(NS(=O)(=O)c2ccc3[nH]cc(C(=O)NCC4CCCO4)c(=O)c3c2)cc1 (stereo unspecified) the results were A549 tox 11%, Nrf2 block 16%, rTrxR1 inhibitor 0%, IDH1 R132H inh 0% and TrxR1 substrate -7%.
`CSc1ccc(C2c3[nH]c4ccccc4c3CCN2C(=O)c2cc(C)n(C)n2)cc1` (stereo unspecified) gave Mito fusion act 12%.
`CCOC(=O)c1ccccc1NC(=O)Cc1ccc(OC)c(S(=O)(=O)N2CCOCC2)c1` gave A549 tox -25%, Nrf2 block 18µM*, rTrxR1 inhibitor 11%, IDH1 R132H inh -2% and TrxR1 substrate 5%.
For O=c1c(=O)n(-c2ccccc2)ccn1Cc1cccc(C(F)(F)F)c1 the results were A549 tox 12%, Nrf2 block 41%, rTrxR1 inhibitor 3%, IDH1 R132H inh 3% and TrxR1 substrate 2%.
For Cc1ccc(N2C(=O)CSCC2=O)cc1 the results were A549 tox -10%, Nrf2 block -2%, Mito fusion act 2%, rTrxR1 inhibitor -6%, IDH1 R132H inh 3% and TrxR1 substrate -4%.
`NNC(=O)c1csc(CS(=O)(=O)c2ccc(Cl)cc2)n1` gave A549 tox 1%, Nrf2 block 2%, Mito fusion act -8%, rTrxR1 inhibitor 1%[57.1 µM], IDH1 R132H inh 5% and TrxR1 substrate 6%.
Screening CC(C)c1cc(C(=O)NCc2ccc(F)cc2)no1 returned A549 tox -6%, Nrf2 block inconclusive, rTrxR1 inhibitor 18% and TrxR1 substrate 3%.
For COc1ccc(CCC(=O)O)cc1 the results were rTrxR1 inhibitor 5% and TrxR1 substrate 5%.

Source: PubChem (National Center for Advancing Translational Sciences (NCATS))
